Among the data in the antibiotic and cytotoxicity screens of Wong et al. (2023) are cytotoxicity call values, retold here.

In all, about 39,000 compounds went through this assay and about 3,300 (8.5%) were called active. Shown is part of a subset that was picked to be rich in actives.

The test system of this test is HepG2. Nature of the test: cytotoxicity call (relative viability < 0.9). The following applies: 10 µM.
`Cc1noc(C)c1NC(=O)N(C)C[C@@H]1Oc2ccc(NC(=O)c3ccncc3)cc2CC(=O)N([C@@H](C)CO)C[C@H]1C`: the cytotoxicity call is “inactive”.

Consider `COc1cc2c(cc1-c1coc3c4c(c(OC)cc3c1=O)OC(C)(C)CC4)OCO2`, for which the cytotoxicity call is “inactive”. Consider `C[C@@H]1CCCCO[C@H](CN(C)Cc2ccc3c(c2)OCO3)[C@@H](C)CN([C@H](C)CO)C(=O)c2cc(NC(=O)Nc3cccc4ccccc34)ccc2O1`, for which the cytotoxicity call was “inactive”. `NCCC(=O)N[C@@H](Cc1cnc[nH]1)C(=O)O.[Zn+3]`: the cytotoxicity call is “inactive”. Regarding `O=C(O[C@@H]1Cc2c(O)cc(O)cc2O[C@@H]1c1cc(O)c(O)c2c(=O)c(O)cc([C@H]3Oc4cc(O)cc(O)c4C[C@H]3O)c-2c1)c1cc(O)c(O)c(O)c1`, the cytotoxicity call was “active”. Take `Cn1c(=O)c2c(ncn2CC(O)CO)n(C)c1=O` (stereo not given): the cytotoxicity call is “inactive”. Consider `Cc1ccc(S(=O)(=O)N(C)C[C@@H]2Oc3ccc(NC(=O)Nc4cccc5ccccc45)cc3CC(=O)N([C@H](C)CO)C[C@@H]2C)cc1`, for which the cytotoxicity call was “active”.

For `C[C@@H]1CN([C@@H](C)CO)C(=O)Cc2cc(NC(=O)CCCCCC(=O)Nc3ccccc3N)ccc2O[C@@H]1CN(C)C(=O)Nc1ccc(C(F)(F)F)cc1`, the cytotoxicity call was “inactive”. For the molecule `CCOC(=O)[C@@H]1C(Cc2ccccc2)=CN(CCc2ccc(OC)c(OC)c2)C(=O)N1c1ccc(OC)cc1`, the cytotoxicity call was “inactive”. Turning to `C[C@@H]1CCCCO[C@H](CN(C)C(=O)Nc2ccc(C(F)(F)F)cc2)[C@H](C)CN([C@@H](C)CO)C(=O)c2cc(NC(=O)Nc3ccccc3)ccc2O1`, the cytotoxicity call is “inactive”.

For the molecule `COc1ccc(OCCC(=O)NN)cc1`, the cytotoxicity call is “inactive”. In the case of `Cc1noc(C)c1NC(=O)Nc1ccc2c(c1)CC(=O)N([C@H](C)CO)C[C@H](C)[C@@H](CN(C)Cc1ccc(Oc3ccccc3)cc1)O2`, the cytotoxicity call was “inactive”.

With `COc1ccc(OC)c(S(=O)(=O)N2[C@@H]3CC[C@@H](C3)[C@H]2c2nc3cccc(OCc4ccccc4)c3[nH]2)c1`, the cytotoxicity call was “inactive”. For `C[C@@H]1CCCCO[C@H](CN(C)C(=O)NC2CCCCC2)[C@H](C)CN([C@H](C)CO)C(=O)c2cc(NC(=O)Nc3cccc4ccccc34)ccc2O1`, the cytotoxicity call was “inactive”. Consider `C[C@@H]1CN([C@@H](C)CO)C(=O)c2cc(NC(=O)Nc3ccc4c(c3)OCO4)ccc2O[C@@H](C)CCCCO[C@@H]1CN(C)Cc1ccc2c(c1)OCO2`, for which the cytotoxicity call is “inactive”. On to `CN1CCN(C(=O)C[C@H]2CC[C@H]3[C@@H](COC[C@H](O)CN3C(=O)C3CCCC3)O2)CC1`, for which the cytotoxicity call was “inactive”. In the case of `C[C@@H]1CN([C@H](C)CO)C(=O)c2cc(NC(=O)Nc3ccc(C(F)(F)F)cc3)ccc2O[C@H]1CN(C)S(C)(=O)=O`, the cytotoxicity call was “inactive”.

As for `CC(C)N1C[C@H](C)[C@@H](CN(C)Cc2ccc(Oc3ccccc3)cc2)Oc2c(NC(=O)c3ccccn3)cccc2C1=O`, the cytotoxicity call is “inactive”. Take `CCN(CC)CCOC(=O)C(c1ccccc1)c1ccccc1.Cl`: the cytotoxicity call was “inactive”. As for `COc1ccc(S(=O)(=O)N[C@@H]2C=C[C@@H](CC(=O)N3CCN(c4ccccc4)CC3)O[C@H]2CO)cc1`, the cytotoxicity call is “inactive”. Take `C[C@@H]1CCCCO[C@@H](CN(C)S(C)(=O)=O)[C@@H](C)CN([C@H](C)CO)C(=O)c2cc(NC(=O)c3ccncc3)ccc2O1`: the cytotoxicity call was “inactive”. Turning to `Cc1noc(C)c1S(=O)(=O)Nc1ccc2c(c1)CC(=O)N([C@@H](C)CO)C[C@@H](C)[C@@H](CN(C)Cc1ccc(-c3ccccc3)cc1)O2`, the cytotoxicity call is “inactive”. Under `C[C@@H]1CN([C@H](C)CO)C(=O)Cc2cc(NC(=O)Nc3cccc4ccccc34)ccc2O[C@H]1CN(C)C(=O)Nc1ccc(C(F)(F)F)cc1` stands “inactive”; under `C[C@H](CO)N1C[C@H](C)[C@@H](CN(C)Cc2ccc(-c3ccccc3)cc2)Oc2ccc(NS(=O)(=O)c3ccc(F)cc3)cc2C1=O`, “active”. With `C[C@@H]1CCCCO[C@@H](CN(C)Cc2ccc(C(=O)O)cc2)[C@H](C)CN([C@H](C)CO)C(=O)c2cc(NS(=O)(=O)c3ccccc3)ccc2O1`, the cytotoxicity call was “inactive”. Under `CSc1nc(C)cc(OCCO)n1` stands “inactive”; under `C[C@@H]1CN([C@@H](C)CO)C(=O)c2cc(NC(=O)CCCCCC(=O)Nc3ccccc3N)ccc2O[C@H]1CN(C)S(=O)(=O)c1cn(C)cn1`, “inactive”. On to `Cc1ccc(S(=O)(=O)N(C)C[C@@H]2Oc3ncc(C#CCN(C)C)cc3C(=O)N([C@H](C)CO)C[C@@H]2C)cc1`, for which the cytotoxicity call was “inactive”. On to `C[C@@H]1CCCCO[C@@H](CN(C)Cc2ccc(Cl)c(Cl)c2)[C@@H](C)CN([C@H](C)CO)C(=O)c2cc(NS(=O)(=O)c3ccccc3)ccc2O1`, for which the cytotoxicity call was “active”. For the molecule `C[C@H](CO)N1C[C@H](C)[C@H](CN(C)S(=O)(=O)c2cccc(F)c2)Oc2ncc(C#CC3CCCC3)cc2C1=O`, the cytotoxicity call is “inactive”. Take `C[C@@H]1CN([C@@H](C)CO)C(=O)c2c(c3ccccc3n2C)-c2ccccc2CO[C@@H]1CN(C)C(=O)c1cc(Cl)cc(Cl)c1`: the cytotoxicity call is “active”.

Regarding `C[C@@H]1CN([C@@H](C)CO)C(=O)c2cccc(NC(=O)Nc3ccc(C(F)(F)F)cc3)c2O[C@H]1CN(C)C(=O)Nc1cccc2ccccc12`, the cytotoxicity call was “active”.

Consider `O=C(O)C12CC(C1)C2`, for which the cytotoxicity call was “inactive”. In the case of `CC(C)NC(=O)Nc1ccc2c(c1)C(=O)N([C@@H](C)CO)C[C@@H](C)[C@H](CN(C)Cc1ccc(-c3ccccc3)cc1)O2`, the cytotoxicity call is “inactive”. For `COC1=CC(C)C2CC3OC(=O)CC4C(C)=C(OC)C(=O)C(C2(C)C1=O)C34C` (stereo not given), the cytotoxicity call was “inactive”. As for `Cc1noc(C)c1NC(=O)N(C)C[C@H]1OCCCC[C@H](C)Oc2ccc(NC(=O)Nc3cccc4ccccc34)cc2C(=O)N([C@H](C)CO)C[C@@H]1C`, the entry is “inactive”; as for `C[C@H]1CN([C@@H](C)CO)C(=O)c2cc(NC(=O)Nc3cccc4ccccc34)ccc2O[C@@H]1CN(C)Cc1ccc(C(F)(F)F)cc1`, “inactive”. `COc1ccc(NC(=O)Nc2ccc3c(c2)[C@@H]2C[C@H](CC(=O)N4CCN(C)CC4)O[C@@H](CO)[C@@H]2O3)cc1`: the cytotoxicity call was “inactive”. On to `C[C@@H]1CN([C@@H](C)CO)C(=O)c2cc(NC(=O)Nc3ccc(C(F)(F)F)cc3)ccc2O[C@H]1CN(C)Cc1ccccc1`, for which the cytotoxicity call is “inactive”. As for `COC(=O)[C@H](Cc1ccccc1)NC(=O)[C@@H](N)CC(=O)O`, the entry is “inactive”; as for `C[C@@H]1CN([C@@H](C)CO)C(=O)c2cc(-c3cncnc3)cnc2O[C@H]1CN(C)C(=O)Nc1ccc2c(c1)OCO2`, “inactive”. Turning to `C[C@@H]1CN([C@H](C)CO)C(=O)c2cccc(NC(=O)Nc3ccc(C(F)(F)F)cc3)c2O[C@H]1CN(C)Cc1ccc(C(=O)Nc2ccccc2N)cc1`, the cytotoxicity call is “inactive”. As for `C[C@@H]1CN([C@@H](C)CO)C(=O)c2cc(NS(=O)(=O)c3ccc(F)cc3)ccc2O[C@@H](C)CCCCO[C@H]1CN(C)S(=O)(=O)c1ccc(Cl)cc1`, the cytotoxicity call was “inactive”. Under `C[C@@H]1CN([C@@H](C)CO)C(=O)c2cc(NS(=O)(=O)c3ccc(Cl)cc3)ccc2O[C@@H]1CN(C)Cc1ccc(C(F)(F)F)cc1` stands “active”; under `C[C@@H]1CN([C@@H](C)CO)C(=O)c2cc(NS(=O)(=O)c3ccc(Cl)cc3)ccc2O[C@@H](C)CCCCO[C@H]1CN(C)S(=O)(=O)c1ccc(Cl)cc1`, “inactive”; under `Oc1c(Cl)cc(Cl)cc1Sc1cc(Cl)cc(Cl)c1O`, “active”. Under `C[C@@H]1CN([C@@H](C)CO)S(=O)(=O)c2ccc(C#Cc3ccccc3F)cc2O[C@@H]1CN(C)CC1CCOCC1` stands “inactive”; under `Cc1noc(C)c1S(=O)(=O)N(C)C[C@@H]1Oc2ccc(NC(=O)Nc3ccccc3)cc2CC(=O)N([C@@H](C)CO)C[C@H]1C`, “inactive”. As to `C[C@H]1CN([C@@H](C)CO)C(=O)CCCn2cc(nn2)CO[C@H]1CN(C)Cc1ccc(C(=O)Nc2ccccc2N)cc1`, the cytotoxicity call was “inactive”. As for `C[C@H](CO)N1C[C@H](C)[C@@H](CN(C)C(=O)Nc2ccc(-c3ccccc3)cc2)OCc2ccccc2-c2c(n(C)c3ccccc23)C1=O`, the cytotoxicity call is “inactive”. As for `Cc1cccc2ccccc12`, the cytotoxicity call was “inactive”. As for `Cn1c(=O)c2c(nc(N(CCO)CCO)n2Cc2ccc(F)cc2)n(C)c1=O`, the entry is “inactive”; as for `C[C@@H]1CCCCO[C@@H](CN(C)Cc2ccc(Cl)c(Cl)c2)[C@H](C)CN([C@@H](C)CO)C(=O)c2cc(NC(=O)Nc3ccc(C(F)(F)F)cc3)ccc2O1`, “active”; as for `CN(C)CCC=C1c2ccccc2C=Cc2ccccc21.Cl`, “active”. Turning to `C[C@H](CO)N1C[C@H](C)[C@H](CN(C)C(=O)Nc2ccccc2)OCCCC[C@H](C)Oc2ccc(NC(=O)CCC(F)(F)F)cc2C1=O`, the cytotoxicity call was “inactive”. For `Cc1noc(C)c1S(=O)(=O)Nc1ccc2c(c1)C(=O)N([C@H](C)CO)C[C@@H](C)[C@H](CN(C)C(=O)Nc1ccc(F)cc1)OCCCC[C@@H](C)O2`, the cytotoxicity call was “inactive”. `C[C@@H]1CN([C@H](C)CO)C(=O)Cc2cc(NC(=O)Cn3cnnn3)ccc2O[C@H]1CN(C)C(=O)Nc1ccc2c(c1)OCO2`: the cytotoxicity call is “inactive”.

As for `C[C@H]1CN([C@@H](C)CO)C(=O)c2ccccc2-c2ccccc2CO[C@H]1CN(C)C(=O)Nc1cccc(C(F)(F)F)c1`, the cytotoxicity call was “inactive”.

For the molecule `O=C(Nc1ccc2ccccc2c1)c1ccc(Cl)cc1Cl`, the cytotoxicity call was “inactive”. Take `C[C@@H]1CN([C@@H](C)CO)C(=O)c2cccc(NC(=O)Nc3ccc(F)cc3)c2O[C@@H]1CN(C)Cc1ccc(C(=O)Nc2ccccc2N)cc1`: the cytotoxicity call is “active”.
